Data published in PubChem BioAssay.
The source made the active and inactive calls.

What was measured:
[1] = test system: Plasmodium falciparum Sir2 (PF13_0152, Sir2A); assay: pfSir2 binders on small-molecule microarrays, primary screen, biochemical, small-molecule microarray, 635 nm fluorescence (AID 1098); details: small-molecule microarray binding, fluorescence 635 nm; higher = more signal;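 further: score merges spot fluorescence intensity with its signal-to-noise ratio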
[2] = small-molecule microarray binders of probe aDKK1, primary screen, biochemical, biotinylated probe, 635/667 nm fluorescence (AID 1099); details: higher = more signal;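 further: score merges 667nm spot fluorescence with signal to noise across triplicate slides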
[3] = small-molecule microarray binders of probe aCHRDL2, primary screen, biochemical, biotinylated probe, 635/667 nm fluorescence (AID 1100); details: higher = more signal
[4] = splicing luciferase reporter signal modulators, primary screen, spliceosome inhibition project, cell-based, HEK293, splice +/- reporter (AID 1101); details: luminescence, 24 h, higher = more signal, called active from +8 up or from −8 down;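 further: HEK293 cells carrying a splicing-competent luciferase reporter gene; test concentration not given here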
[5] = molecular target: Fibroblast growth factor 10 (Homo sapiens) (UniProt O15520); assay: FGF10 binders on small-molecule microarrays, primary screen, biochemical, small-molecule microarray, 635 nm fluorescence (AID 1102); details: FGF10 binding, fluorescence 635 nm, higher = more signal
[6] = test system: glycogen synthase kinase-3 (GSK3A per assay name; protocol says GSK3B); assay: GSK3 binders on small-molecule microarrays, primary screen, biochemical, small-molecule microarray, 635 nm fluorescence, GSK3A (AID 1103); details: small-molecule microarray binding, fluorescence 635 nm; higher = more signal; further: the record names both GSK3A and GSK3B
[7] = molecular target: Epidermal growth factor receptor (Homo sapiens) (UniProt P00533); assay: EGFR binders on small-molecule microarrays, primary screen, biochemical, small-molecule microarray, 635 nm fluorescence (AID 1104); details: EGFR binding, higher = more signal;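 further: score merges 667 nm emission intensity with spot signal to noise over triplicate slides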
[8] = molecular target: Follistatin-related protein 3 (Homo sapiens) (UniProt O95633); assay: FSTL3 binders on small-molecule microarrays, primary screen, biochemical, small-molecule microarray, 635 nm fluorescence (AID 1105); details: FSTL3 binding, higher = more signal;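 further: score merges emission near 667 nm and signal to noise per printed spot across three slides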
[9] = molecular target: Dickkopf-related protein 1 (Homo sapiens) (UniProt O94907); assay: DKK1 binders on small-molecule microarrays, primary screen, biochemical, small-molecule microarray, 635 nm fluorescence scan (AID 1106); details: DKK1 binding, higher = more signal;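 further: score merges emission near 667 nm with signal to noise over three replicate slides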
[10] = test system: Inhibin beta A chain (activin A); assay: INHBA (activin A) binders on microarrays, primary screen, biochemical, small-molecule microarray, 635 nm fluorescence scan (AID 1107); details: small-molecule microarray binding, higher = more signal;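 further: mouse activin A protein probed at 4.33 µg/mL on printed slides; score merges bound-protein fluorescence near 667 nm with spot signal-to-noise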
[11] = test system: Human papillomavirus type 1a protein E7 (residues 44-93); assay: HPV1a E7 fragment binders on microarrays, primary screen, biochemical, small-molecule microarray, residues 44-93, 635 nm fluorescence (AID 1108); details: small-molecule microarray binding, fluorescence 635 nm; higher = more signal;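 further: E7 fragment applied at 1 µg/mL in TBST for 1 h at 4 C; score combines spot fluorescence with its signal to noise ratio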
[12] = modulators of HCV replicon luciferase signal, primary screen, HCV replication inhibitor project, Huh7 cells, luciferase reporter (AID 1109); details: 48 h, higher = more signal;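 further: huh7 hepatoma cells harbouring a luciferase neomycin HCV replicon reporter; luciferase luminescence as measure of HCV replicon replication; test concentration not given here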
[13] = molecular target: Left-right determination factor 2 (Homo sapiens) (UniProt O00292); assay: LEFTY2 binders on small-molecule microarrays, primary screen, biochemical, small-molecule microarray, 635 nm fluorescence scan (AID 1110); details: LEFTY2 binding, higher = more signal
[14] = molecular target: Calmodulin-1 (Homo sapiens) (UniProt P0DP23); assay: CALM1 binders on microarrays, EGTA buffer, profiling panel, biochemical, small-molecule microarray, Cy5-labelled CALM1 (AID 1111); details: Cy5-CALM1 binding fluorescence, higher = more signal;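 further: labelled calmodulin applied in Tris saline Tween buffer holding calcium plus EGTA and DTT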
[15] = molecular target: Calmodulin-1 (Homo sapiens) (UniProt P0DP23); assay: calcium-bound CALM1 binders on microarrays, profiling panel, artefact control for SMM control-protein annotation, biochemical, small-molecule microarray, Cy5-labelled CALM1, plus calcium (AID 1112); details: Cy5-CALM1 binding fluorescence, higher = more signal;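 further: score merges spot fluorescence with signal to noise from triplicate slides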
[16] = small-molecule microarray binders of probe aWnt5a, primary screen, biochemical, biotinylated probe, 635/667 nm fluorescence (AID 1113); details: higher = more signal;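 further: score merges 667 nm fluorescence intensity with signal-to-noise per printed feature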
[17] = small-molecule microarray binders of probe aShh, primary screen, biochemical, biotinylated probe, 635/667 nm fluorescence (AID 1114); details: higher = more signal;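 further: probe is biotin-labelled aShh protein from a stem cell growth factor screen; measures binding of labelled protein to compounds printed on the slide; score merges feature fluorescence at 667 nm with signal-to-noise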
[18] = small-molecule microarray binders of probe aNog, primary screen, biochemical, biotinylated probe, 635/667 nm fluorescence (AID 1115); details: higher = more signal;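 further: probe is biotinylated aNog protein used at 0.15 µg/mL for 1 h at 4 C; z-score combines 667 nm fluorescence of each spot with its signal to noise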
[19] = molecular target: Torsin-1A-interacting protein 1 (Homo sapiens) (UniProt Q5JTV8); assay: LAP1 binders from COS7 cell lysate, primary screen, small-molecule microarray, 635/667 nm fluorescence (AID 1116); details: COS7-hLAP1 lysate binding, 635 nm fluorescence, higher = more signal
[20] = molecular target: Alpha-bungarotoxin (Bungarus multicinctus) (UniProt P60615); assay: alpha-bungarotoxin binders on microarray, profiling panel, artefact control for SMM control protein annotation, biochemical, small-molecule microarray, Alexa647 label, 635/667 nm fluorescence (AID 1117); details: alpha-BTX-A647 binding fluorescence, higher = more signal
Sequence of Alpha-bungarotoxin (Bungarus multicinctus) (P60615 whole entry, looked up): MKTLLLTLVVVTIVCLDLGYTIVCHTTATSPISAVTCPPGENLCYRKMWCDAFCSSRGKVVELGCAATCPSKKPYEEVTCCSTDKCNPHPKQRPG

Sequence of Torsin-1A-interacting protein 1 (Homo sapiens) (Q5JTV8 whole entry, looked up): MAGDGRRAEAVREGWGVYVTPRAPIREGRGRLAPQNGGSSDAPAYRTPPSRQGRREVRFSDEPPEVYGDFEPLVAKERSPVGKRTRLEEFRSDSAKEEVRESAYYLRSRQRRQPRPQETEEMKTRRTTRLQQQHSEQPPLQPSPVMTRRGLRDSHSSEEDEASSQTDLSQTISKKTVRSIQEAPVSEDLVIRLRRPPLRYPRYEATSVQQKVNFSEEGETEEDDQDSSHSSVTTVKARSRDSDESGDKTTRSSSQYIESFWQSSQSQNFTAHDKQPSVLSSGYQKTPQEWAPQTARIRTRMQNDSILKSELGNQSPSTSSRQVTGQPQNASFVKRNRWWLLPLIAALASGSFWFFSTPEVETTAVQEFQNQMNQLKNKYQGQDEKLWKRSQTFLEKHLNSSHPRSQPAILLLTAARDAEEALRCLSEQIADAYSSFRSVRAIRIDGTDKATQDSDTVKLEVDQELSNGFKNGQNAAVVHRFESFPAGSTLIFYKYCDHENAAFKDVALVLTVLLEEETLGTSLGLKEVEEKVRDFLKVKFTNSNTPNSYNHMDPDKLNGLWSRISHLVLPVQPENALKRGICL
Sequence of Left-right determination factor 2 (Homo sapiens) (O00292 whole entry, looked up): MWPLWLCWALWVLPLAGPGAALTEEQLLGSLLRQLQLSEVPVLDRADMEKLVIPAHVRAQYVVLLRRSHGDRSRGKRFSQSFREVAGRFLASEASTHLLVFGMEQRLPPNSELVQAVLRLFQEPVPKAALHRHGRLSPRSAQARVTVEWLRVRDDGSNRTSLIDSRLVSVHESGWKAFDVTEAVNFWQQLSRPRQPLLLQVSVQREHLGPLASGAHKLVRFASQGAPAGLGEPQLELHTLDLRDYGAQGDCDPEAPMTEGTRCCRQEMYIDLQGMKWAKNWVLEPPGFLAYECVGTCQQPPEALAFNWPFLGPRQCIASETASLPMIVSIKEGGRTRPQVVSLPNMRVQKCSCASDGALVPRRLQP
Sequence of Epidermal growth factor receptor (Homo sapiens) (P00533 whole entry, looked up): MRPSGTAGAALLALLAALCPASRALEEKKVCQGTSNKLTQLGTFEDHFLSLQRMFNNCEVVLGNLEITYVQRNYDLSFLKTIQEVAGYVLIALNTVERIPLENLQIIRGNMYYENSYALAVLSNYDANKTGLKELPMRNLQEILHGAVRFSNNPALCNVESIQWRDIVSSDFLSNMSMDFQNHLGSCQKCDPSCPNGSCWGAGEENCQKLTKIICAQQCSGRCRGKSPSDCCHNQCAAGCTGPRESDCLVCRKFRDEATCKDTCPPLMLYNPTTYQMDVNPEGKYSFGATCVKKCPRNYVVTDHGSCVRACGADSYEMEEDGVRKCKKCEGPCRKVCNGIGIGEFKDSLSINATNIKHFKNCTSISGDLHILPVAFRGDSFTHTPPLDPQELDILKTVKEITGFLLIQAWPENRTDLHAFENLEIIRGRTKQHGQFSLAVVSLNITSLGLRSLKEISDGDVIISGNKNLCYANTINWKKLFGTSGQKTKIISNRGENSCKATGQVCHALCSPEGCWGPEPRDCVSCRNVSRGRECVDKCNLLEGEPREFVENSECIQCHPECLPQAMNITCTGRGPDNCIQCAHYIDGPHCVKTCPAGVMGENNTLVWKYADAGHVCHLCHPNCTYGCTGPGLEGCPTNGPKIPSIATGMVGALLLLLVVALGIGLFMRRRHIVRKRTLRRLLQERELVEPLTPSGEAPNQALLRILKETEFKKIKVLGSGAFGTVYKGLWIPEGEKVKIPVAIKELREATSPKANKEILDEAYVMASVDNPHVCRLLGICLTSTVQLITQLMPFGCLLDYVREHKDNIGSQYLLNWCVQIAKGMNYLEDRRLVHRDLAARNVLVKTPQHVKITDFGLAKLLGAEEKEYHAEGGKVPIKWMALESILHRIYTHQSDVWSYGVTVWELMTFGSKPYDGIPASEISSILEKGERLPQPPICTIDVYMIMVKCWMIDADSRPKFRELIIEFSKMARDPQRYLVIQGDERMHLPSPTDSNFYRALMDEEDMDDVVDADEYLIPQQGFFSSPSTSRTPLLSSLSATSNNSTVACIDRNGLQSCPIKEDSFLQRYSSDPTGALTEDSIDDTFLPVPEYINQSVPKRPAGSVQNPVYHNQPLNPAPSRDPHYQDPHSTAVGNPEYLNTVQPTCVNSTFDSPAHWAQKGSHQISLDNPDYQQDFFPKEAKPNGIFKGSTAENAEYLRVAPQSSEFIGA
Sequence of Dickkopf-related protein 1 (Homo sapiens) (O94907 whole entry, looked up): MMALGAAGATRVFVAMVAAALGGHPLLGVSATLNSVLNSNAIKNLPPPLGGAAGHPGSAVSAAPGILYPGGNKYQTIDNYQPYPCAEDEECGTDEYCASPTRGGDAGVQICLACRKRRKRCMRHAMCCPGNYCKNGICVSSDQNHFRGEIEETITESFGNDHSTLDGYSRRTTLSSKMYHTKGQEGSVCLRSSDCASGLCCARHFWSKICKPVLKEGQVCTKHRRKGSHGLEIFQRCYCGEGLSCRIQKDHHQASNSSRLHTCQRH
Sequence of Fibroblast growth factor 10 (Homo sapiens) (O15520 whole entry, looked up): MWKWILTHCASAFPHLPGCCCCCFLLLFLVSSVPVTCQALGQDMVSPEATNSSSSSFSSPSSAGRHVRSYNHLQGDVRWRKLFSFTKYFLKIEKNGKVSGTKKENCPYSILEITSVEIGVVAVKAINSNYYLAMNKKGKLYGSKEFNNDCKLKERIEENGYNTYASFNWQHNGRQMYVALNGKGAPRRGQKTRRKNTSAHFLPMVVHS
Sequence of Follistatin-related protein 3 (Homo sapiens) (O95633 whole entry, looked up): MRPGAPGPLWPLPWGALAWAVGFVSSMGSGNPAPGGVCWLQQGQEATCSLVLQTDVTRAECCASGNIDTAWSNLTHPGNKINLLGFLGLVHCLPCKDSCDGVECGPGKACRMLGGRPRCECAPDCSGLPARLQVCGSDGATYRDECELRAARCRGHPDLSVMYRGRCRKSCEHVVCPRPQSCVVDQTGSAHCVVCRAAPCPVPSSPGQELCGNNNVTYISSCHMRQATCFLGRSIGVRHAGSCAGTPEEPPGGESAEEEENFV

Row | Compound | composite z-score [1] | composite z-score [2] | composite z-score [3] | z-score [4] | composite z-score [5] | composite z-score [6] | composite z-score [7] | composite z-score [8] | composite z-score [9] | composite z-score [10] | composite z-score [11] | z-score [12] | composite z-score [13] | composite z-score [14] | composite z-score [15] | composite z-score [16] | composite z-score [17] | composite z-score [18] | composite z-score [19] | composite z-score [20]
1 | C=CC1c2cc(O)c(OC)cc2CCN1Cc1ccc([N+](=O)[O-])o1 (stereo not given) | 1.19 | 0.819 | 0.826 | -0.109 (inactive) | 0.367 | -0.128 | -0.841 | -0.15 | -0.641 | 0.87 | 0.0967 | 0.366 | -0.54 | 1.15 | 1.18 | 0.0306 | 0.13 | 0.57 | 1.82 | 0.899
2 | CCOC(=O)C[C@H]1[C@H](OC(=O)c2ccccc2-c2ccccc2)[C@@H](NC(=O)c2ccccc2)c2cc(OCCCO)ccc2N1C(=O)c1ccccc1 | -0.242 | 0.0316 | -0.375 | 0.0178 (inactive) | 0.645 | 0.459 | -0.106 | 0.284 | 0.169 | 0.169 | 0.374 | -0.843 | 0.345 | 0.114 | 0.148 | -0.0425 | -0.0146 | -0.0926 | -0.244 | 0.0475
3 | NCCCCCNC(=O)[C@@H]1C[C@@H]2C(=O)N3CCC[C@H]3C(=O)N2[C@@H]1c1ccc(O)cc1 | 1.1 | 0.919 | 0.857 | -0.274 (inactive) | 0.927 | 1.14 | 0.114 | 0.495 | 0.853 | 0.98 | 1.31 | -0.837 | 0.732 | 1.09 | 1.12 | 0.216 | 0.163 | -0.477 | 1.05 | 0.494
4 | COc1ccc(C(O)C2C=CC3C(=O)N(c4ccccc4)C(=O)C3N2Nc2ccccc2)cc1 (stereo not given) | 0.97 | -0.0903 | 0.637 | 1.68 (inactive) | 1.31 | 0.592 | 0.199 | 1.37 | -0.0198 | 1.04 | 1.39 | -0.454 | -0.13 | 0.553 | 0.147 | 0.0102 | -0.0243 | 0.36 | 0.272 | 2.13
5 | Cc1ccc(S[C@]2(C(=O)NC(C)C)CC(=O)N(C(C)C)[C@@H]2c2ccc(CO)cc2I)cc1 | 0.476 | 0.0345 | 0.706 | -0.714 (inactive) | -0.101 | -0.498 | -0.56 | 0.298 | -0.484 | 0.904 | 0.973 | -1.75 | -0.485 | 0.198 | -0.114 | -0.104 | 0.216 | -0.327 | 0.322 | -0.174
6 | CC(C)C[C@@H]1NC(=O)[C@H]2C[C@@H](C(=O)NCCCCCN)[C@@H](c3cccc(OCCO)c3)N2C1=O | 0.481 | 0.206 | 0.235 | -1.76 (inactive) | -0.361 | -0.389 | 0.125 | -0.348 | 0.183 | -0.762 | -1.01 | 0.335 | -0.0189 | 0.331 | 0.422 | -0.103 | -0.138 | -0.157 | 2.08 | 1.03
7 | CCOC(=O)C1=C[C@@H](c2ccccc2)N(S(=O)(=O)c2ccc(C)cc2)[C@H]1c1ccccc1 | 0.394 | 0.0612 | 0.753 | -0.924 (inactive) | -0.0005 | -0.193 | 0.0794 | -0.0021 | -0.399 | 1.46 | 0.0627 | 0.235 | -0.063 | 0.997 | 0.209 | -0.124 | -0.138 | 1.13 | -0.109 | 0.291
8 | CN(C)CCCNC(=O)[C@@H]1c2ccccc2C(=O)N(C2CCCCC2)[C@H]1c1ccc(CO)cc1 | 1.37 | 0.229 | 0.11 | 1.39 (inactive) | 1.43 | 1.32 | 0.758 | 1.53 | 1.15 | 0.106 | 1.44 | -2.43 | 1.17 | 1.41 | -0.179 | -0.0459 | 0.191 | -0.312 | 0.87 | 0.233
9 | CCCCC(=C=CC[C@H](O)c1ccc(OCCO)cc1)C[C@H](O)c1cc(Cl)cc(Cl)c1O | 1.06 | -0.0865 | 0.218 | -0.321 (inactive) | 1.35 | 0.11 | -0.0609 | 0.17 | 0.193 | 0.813 | 0.584 | -1.63 | 0.0916 | 0.0258 | -0.0211 | -0.198 | -0.153 | 0.452 | 0.849 | 0.779
10 | O=C1O[C@H](c2ccccc2)[C@H](c2ccccc2)N2[C@H]1[C@@H](C(=O)Nc1nc3ccccc3s1)[C@]1(C(=O)Nc3ccc(C#CC4=CCCCC4)cc31)[C@H]2c1ccc(O)cc1 | 1.52 | -0.0399 | 0.115 | -1.31 (inactive) | 0.588 | 1.22 | 0.308 | 0.842 | 0.188 | 0.533 | 1.38 | -0.832 | 0.0561 | 1.18 | 0.366 | -0.0203 | 0.0465 | 0.178 | 1.17 | 1.4
11 | CCN(CC)c1ccc(N2CC=CC34O[C@@H]5C=CCCOC(=O)C5[C@H]3C(=O)N(CCO)[C@@H]4C2=O)cc1 (stereo not given in full) | -0.0437 | -0.289 | 0.269 | -0.688 (inactive) | -0.504 | -0.908 | -0.869 | -1.45 | -0.351 | -0.589 | -0.595 | -0.362 | -1.37 | -0.547 | -0.183 | -0.214 | -0.26 | 2.13 | -1.01 | 0.253
12 | O=C1O[C@H](c2ccccc2)[C@H](c2ccccc2)N2[C@H]1[C@@H](C(=O)N1CCCCCCC1)[C@]1(C(=O)Nc3ccc(C#CC4(O)CCCCCC4)cc31)[C@H]2c1ccc(O)cc1 | 1.5 | 2.93 | 1.59 | 0.69 (inactive) | 1.19 | 1.34 | 1.72 | 1.58 | 1.75 | 1.79 | 1.4 | -1.36 | 1.33 | 2.42 | 1.19 | 1.2 | 2.97 | 3.1 | 4.57 | 2.28
13 | COCC1C2CC[C@H]3C(OCc4ccc(OC)cc4)OC[C@]4(C)[C@H]3C2=C(CN4C(=O)OC(C)(C)C)[C@H](C)C1COC (stereo not given in full) | 0.852 | 0.319 | 0.482 | -1.98 (inactive) | 1.11 | 1.32 | 0.418 | 1.16 | 0.207 | 0.752 | 1.4 | -0.733 | 0.366 | 2.47 | 0.671 | -0.0134 | 0.0898 | -0.373 | 0.782 | 1.14
14 | C=C(C)C1CCC(C(O)C2C=CC3C(=O)N(C)C(=O)C3N2Nc2cc(OC)c(OC)c(OC)c2)CC1 (stereo not given) | 0.506 | 0.005 | 0.422 | 0.719 (inactive) | 0.755 | 1.17 | 0.885 | 1.15 | 0.519 | 1.11 | 1.4 | -0.355 | 0.428 | 0.655 | -0.157 | 0.0101 | -0.0243 | 0.993 | -0.161 | 1.26
15 | COCCOC(=O)N1C(=O)[C@@]2(c3cc(C#CCC(C(=O)OC)C(=O)OC)ccc31)[C@H](c1ccc(OCCO)cc1)N1[C@H](c3ccccc3)[C@H](c3ccccc3)OC(=O)[C@H]1[C@@H]2C(=O)Nc1nc2ccccc2s1 | 1.02 | 0.0317 | -0.108 | 0.907 (inactive) | 0.84 | 1.06 | 0.292 | 1.08 | 0.279 | 0.495 | 1.16 | -2.06 | 0.423 | 1.05 | -0.0309 | -0.0202 | -0.0793 | -0.114 | 0.743 | 1.06
